The campaign covered roughly 340,000 compounds. About 1,000 (0.29%) were called active. No stated cut-off is given here; in the data, inconclusive means inhibition above about 29% without an active follow-up result; inactive means below that. Not all results are given here. Results with a measured potency or affinity are listed apart.

In the assay the target is Genome polyprotein (Dengue virus type 2 (strain 16681-PDK53)) (UniProt P29991). The assay is described as follows: flavivirus cap methylation enzyme inhibition – biochemical, confirmation dose response, primary screen (AID 588689). The conditions noted are these: Dengue-2 NS5 methyltransferase capping enzyme assay, at 25 µM, stronger effect = higher value.
Setting [1] is: measured here: pilot screen replicate inhibition.

For orientation: inhibition means the change of the read-out against control, counted positive when it falls. As for `Cc1ncc(C(O)c2ccc(N(C)C)cc2)n1Cc1ccccc1` (stereo not given), the inhibition is 0% (inactive).

Take `CC(C)C(C(=O)NC1CCCC1)N(Cc1ccco1)C(=O)CNS(=O)(=O)c1ccccc1` (stereo not given): the inhibition is -8.96% (inactive).

Turning to `CCn1c(=O)n(CC)c2cc(N3CCCC3)c(NC(=O)c3ccc(OC)c(Br)c3)cc21`, the inhibition was -2.72% (inactive). On the same count and under the same terms, the result for `O=c1ccc(-c2ccc(S(=O)(=O)NCc3cccc(Br)c3)s2)n[nH]1` reads -1.36% (inactive). Same read-out and setting: the result for `CCCCNC(=O)CN(Cc1ccco1)S(=O)(=O)c1ccc(C(C)=O)cc1` reads -2.95% (inactive); that for `O=C(O)CC1CCC(=C(Cl)Cl)C1` (stereo not given), 4.83% (inactive).

For the compound `Cc1ccc(S(=O)(=O)N(CC(=O)Nc2cccc(C(F)(F)F)c2)C(=O)N2CCN(C)CC2)cc1`, the inhibition was -4.32% (inactive). On the same count and under the same terms, with `CCn1c(SCC(=O)NC)nnc1C(C)C` the figure was 4.79% (inactive).

Turning to `Cc1ccccc1-c1c(C)oc2cc(O)ccc2c1=O`, the inhibition was 1.35% (inactive). In the case of `COCCN(C(=O)COC(=O)CCc1ccccc1)c1c(N)n(Cc2ccccc2)c(=O)[nH]c1=O`, the inhibition is 0% (inactive). Same read-out and setting: with `O=C(O)CCn1cc(/C=C\C(=O)c2ccc(Cl)cc2)c(-c2cccc(Br)c2)n1` the figure was 26% (inactive); with `O=C(O)CCn1cc(/C=C/C(=O)c2ccc(Cl)cc2)c(-c2ccc(Br)cc2)n1`, 12.8% (inactive); with `CCOc1ccc(NC(=O)CSc2nc(C3CC3)nc3ccccc23)cc1`, 15.3% (inactive). In the case of `CCOC(=O)c1c(NC(=O)C(Sc2ccccc2)c2ccccc2)sc(C(N)=O)c1C` (stereo not given), the inhibition was 2.74% (inactive). Also, the inhibition under setting [1] is 3.33%. As to `O=c1c2ccccc2[nH]c(=S)n1-c1cccc(S(=O)(=O)N2CCCC2)c1`, the inhibition is -8.01% (inactive). For `CC[C@H](C)/C=C(C)/C=C/C1=CC2=CC(=O)[C@]3(C)OC(=O)[C@@H](C(C)=O)[C@@H]3C2=CO1`, the inhibition is 7.68% (inactive).

`CCC(C)/C=C/C1=CC2=C(Cl)C(=O)C3(C)OC(=O)C(C(=O)C(C)C(C)O)C3C2=CO1` (stereo not given): the inhibition was 4.35% (inactive). In the case of `O=C(Cn1ncc2c([nH]c3ccccc32)c1=O)NCCCN1CCN(c2ccccc2)CC1`, the inhibition was 0% (inactive). For the compound `C=CCn1cc(C(=O)NCC2CCCO2)c(=O)c2cc(S(=O)(=O)N3CCCCCC3)ccc21` (stereo not given), the inhibition is -3.55% (inactive).

For the compound `S=c1[nH]nc(Cc2cccs2)n1-c1ccccc1`, the inhibition was -2.82% (inactive). Same read-out and setting: with `CC(C)(C)c1nnc(NC(=O)C2CCN(c3ncccn3)CC2)s1` the figure was -2.45% (inactive); with `COc1cc(/C=C2/SC(=O)NC2=O)ccc1Oc1ccc([N+](=O)[O-])cc1[N+](=O)[O-]`, 23.6% (inactive); with `O=C(c1ccccc1)c1ccc(Oc2ccc([N+](=O)[O-])cc2[N+](=O)[O-])cc1`, -2.33% (inactive). Turning to `CC1=NN(c2ccc([N+](=O)[O-])cc2)C(=O)/C1=C\N(C)C`, the inhibition is -9.46% (inactive). As to `COc1cc(/C=C2/C(=O)N(c3ccc(C)c(C)c3)N=C2C)cc([N+](=O)[O-])c1O`, the inhibition was 9.88% (inactive). In addition, the inhibition under setting [1] is -3.04%.

Regarding `O=C(c1ccc(Cl)s1)N1CCc2ccccc21`, the inhibition was -1.37% (inactive). On to `O=C(CCN1CCCCC1=O)NC1CCCN(Cc2ccc(Cl)cc2)C1` (stereo not given), for which the inhibition is -5.2% (inactive).

Regarding `CN1C(=O)/C(=C/c2ccccc2OCc2ccc(F)cc2)N(C)C1=S`, the inhibition was -7.89% (inactive). Take `O=C1NC(=O)/C(=C/c2ccccc2Oc2ccc(Cl)cc2)S1`: the inhibition is -4.16% (inactive). For the compound `Cc1ccc(Oc2ccccc2/C=C2\SC(=O)N(C)C2=O)cc1`, the inhibition is 0% (inactive). The inhibition under setting [1] is 5.03%. For the compound `O=C1NC(=O)/C(=C\c2ccccc2Oc2ccc(F)c(F)c2)S1`, the inhibition was 24.6% (inactive). Regarding `CCOC(=O)CN(C(=O)CNC(=O)c1ccco1)C(C(=O)NC1CCCC1)c1ccccc1OCC` (stereo not given), the inhibition is -1.62% (inactive).

Regarding `NS(=O)(=O)c1ccc(CCNC(=O)CCNS(=O)(=O)c2ccccc2C(F)(F)F)cc1`, the inhibition is 0% (inactive).

As to `C/C(=N\NS(=O)(=O)c1ccccc1)c1cccc(NC(=O)c2cccc(Cl)c2)c1`, the inhibition was -5.93% (inactive). As for `COc1cccc(NC(=O)CN(C)C(=O)CN2C(=O)c3ccc([N+](=O)[O-])cc3C2=O)c1`, the inhibition was -7.27% (inactive). Same read-out and setting: the result for `CS(=O)(=O)c1ccc(C(=O)OCC(=O)c2ccc(Cl)s2)cc1` reads 4.34% (inactive). On the same count and under the same terms, the result for `CCCCCNC(=O)C1CCC(Cn2c(=S)[nH]c3ccccc3c2=O)CC1` (stereo not given) reads -0.74% (inactive); that for `O=C(O)c1ccccc1Nc1ccccc1C(=O)O`, 4.09% (inactive). Turning to `COc1cccc(Nc2ccccc2C(=O)O)c1`, the inhibition was -2.96% (inactive).

For `COc1ccccc1/C(C)=N/NC(=O)c1nnn(-c2nonc2N)c1C(C)C`, the inhibition is -2.62% (inactive). The same measure, in the same setting: the result for `CC(=O)N1CCc2c(sc(NC(=O)c3cccc(N4C(=O)CCC4=O)c3)c2C(N)=O)C1` reads -10.4% (inactive); that for `Cc1cccc(N2C(=O)/C(=C\c3ccc(C(=O)O)cc3)c3ccccc3C2=O)c1`, 25% (inactive); that for `O=Cc1ccc(C(=O)O)cc1`, -0.73% (inactive).

Take `Cn1nc(-c2ccc(Cl)cc2)cc1NC(=O)Nc1ccccc1`: the inhibition is -6.13% (inactive). Turning to `COc1ccc(CN(C)C(=O)Cn2cnc3c(OCc4ccccc4)ncnc32)cc1OC`, the inhibition was 3.64% (inactive). Besides, under setting [1], the inhibition is 2.12%. For the compound `O=C1c2cccc3cccc(c23)C(=O)N1CCN1CCN(CC(O)COc2ccccc2)CC1` (stereo not given), the inhibition is 1.28% (inactive). On to `COc1ccc(C)cc1NC(=O)CN1CCN(c2ccccn2)CC1`, for which the inhibition is -3.92% (inactive).

`Cn1c(=O)c2[nH]c(-c3ccccc3Cl)c(O)c2n(C)c1=O`: the inhibition was -9.85% (inactive). Turning to `CC(=O)Nn1cc2c(c1-c1ccccc1)c(=O)n(C)c(=O)n2C`, the inhibition was -11.6% (inactive). For the same compound, the inhibition under setting [1] was -4.71%. For `CSc1nc(C=Nc2ccccc2Cl)c(O)n1Cc1cccc(Cl)c1`, the inhibition was -15.4% (inactive). Regarding `CCc1nnc(SCC(=O)Nc2ccc3c(c2)OCO3)n1CC`, the inhibition was 2.59% (inactive).

Turning to `COc1cc(/C=C/c2ccc3cccc(O)c3n2)c(Br)cc1O`, the inhibition was -37.2% (inactive).

Regarding `COc1cc(C=C2C(=O)c3ccccc3C2=O)ccc1O`, the inhibition was 25.4% (inactive). Still for that read-out and setting: with `CCCCN1C(=O)NC(NS(=O)(=O)c2ccc(N)cc2)(C(F)(F)F)C1=O` (stereo not given) the figure was 1.6% (inactive). `CC#CCN1C=C(C(=O)OCC)C(C)N(Cc2ccc(Br)cc2)S1(=O)=O` (stereo not given): the inhibition was 3.64% (inactive). Besides, the inhibition under setting [1] was -3.33%.

Turning to `COc1ccccc1N1CCN(C2CC(=O)N(c3ccc(F)cc3)C2=O)CC1` (stereo not given), the inhibition was 10.3% (inactive).

As for `CCN(CC)C1CC(=O)N(c2ccc(Br)cc2)C1=O` (stereo not given), the inhibition was -14.3% (inactive).

Regarding `CCCCOc1ccc(N2C(=O)CC(N(O)c3ccccc3)C2=O)cc1` (stereo not given), the inhibition was -3.24% (inactive). On the same count and under the same terms, with `COc1ccccc1N1C(=O)CC(N(O)c2ccccc2)C1=O` (stereo not given) the figure was -4.6% (inactive).

The record behind these values is PubChem BioAssay AID588689 (Southern Research Specialized Biocontainment Screening …, 2011).
